# Rows were chosen to be rich in hits. Some 4% of all compounds tested hit in one or more screens of this group.
# NALP1 inh: NALP1 inhibition; AID 2071; 280,000 tested, 0.61% active; inhibition, % at 10 µM; S. cerevisiae NALP1/ASC/caspase-1 growth, X-gal OD620, 72 h; in the data active means inhibition mostly above about 24%, no sharp cut-off; inactive means mostly below about 32%
# tim10-1 inh: inhibits growth of tim10-1 mutant yeast. S. cerevisiae tim10-1 ts strain growth, BacTiter-Glo, 24 h. 330,000 tested, 2.2% active. inhibition, % at 20 µM;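 active means inhibition of at least 40%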;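 further: mutant grown at 25 °C; 0% = DMSO wells with yeast and 100% = wells holding no yeast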
# NALP3 yeast inh: blocks the NALP3 inflammasome reconstituted in yeast; Yeast reconstituted NLRP3/ASC/caspase-1, beta-gal luminescence, 24 h; inhibition, % at 10 µM; 330,000 tested, 0.39% active; AID 2825;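 active means inhibition of 50% or more; inactive means inhibition below 50%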;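 further: plate controls were induced DMSO wells for no effect and uninduced yeast grown without galactose for full effect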
# tim23-1 inh: tim23-1 yeast growth inhibition. S. cerevisiae tim23-1 growth, BacTiter-Glo luminescence, 24 h. inhibition, % at 20 µM. 330,000 tested, 1.3% active. AID 463212;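 active means growth inhibition of the mutant yeast at or above 50%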;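 further: temperature-sensitive mutant grown at 25 °C; plate controls were DMSO-treated mutant yeast for no effect and medium wells lacking yeast for full effect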
# TIM10 inh: growth inhibitors of TIM10 yeast strain. S. cerevisiae TIM10 strain growth, BacTiter-Glo luminescence, 24 h. inhibition, % at 10 µM. 330,000 tested, 1.4% active;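 active means inhibition of 40% or more at the single tested concentration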;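 further: wild-type TIM10 isogenic control strain grown at permissive 25 °C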
# tim10-1 confirm: confirmation of tim10-1 mutant yeast growth inhibitors. shares compounds with tim10-1 inh. S. cerevisiae tim10-1 ts strain growth, BacTiter-Glo, 24 h. inhibition, % at 20 µM. 7,400 tested, 56% active. AID 463213;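 active means inhibition of yeast growth at or above a set limit in either of two repeat tests at 20 µM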;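 further: tim10-1 mutant grown at permissive 25 °C to find synthetic lethal compounds; 0% = DMSO yeast wells and 100% = medium wells without yeast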
# The depositor's hits bear a star; nt = no result shown.
SMILES,NALP1 inh,tim10-1 inh,NALP3 yeast inh,tim23-1 inh,TIM10 inh,tim10-1 confirm
O=C(Nc1nc(-c2cc(F)ccc2F)cs1)C1=COCCO1,nt,46*,28,32,27,30
COc1ccc2c(-c3ccc(OCCN4CCCCC4)cc3)c(-c3ccccc3OC)sc2c1,nt,-42,nt,1,10,nt
O=C1CN(C(=O)c2c(F)cccc2F)C(c2ccc(F)cc2)c2cc(Br)ccc2N1 (stereo not given),9,41*,-6,26,7,29*
Cn1cccc1/C=C1\CCC/C(=C\c2cccn2C)C1=O,-6,50*,13,23,20,21
COc1ccc(CC(=O)Nc2nc(-c3cc(OC)ccc3OC)cs2)cc1,6,43*,20,42,10,35*
CC(C)CCNC(=O)NC(=O)CSc1nnc(COc2ccccc2Cl)o1,2,49*,1,-15,25,13
Cc1ccsc1CN1CC(=O)N(c2c(C)cccc2C)C1=S,4,45*,29,39,24,36*
O=C(COc1ccc(Br)cc1)NCc1ccccn1,6,2,24,21,-3,nt
Cc1cccc(OCC2CCCN(Cc3nc(C4CC4)no3)C2)c1 (stereo not given),-11,-3,-18,4,-14,nt
Cc1nn(-c2ccccc2)c2c1C(c1ccco1)C(C#N)=C(N)O2 (stereo not given),27,7,16,24,8,nt
Cc1c(NC(=S)NC(=O)C2CCCCC2)c(=O)n(-c2ccccc2)n1C,30,1,16,2,11,nt
Cc1ccc(Nc2cc(C)nc3ncnn23)cc1,-14,14,10,6,-2,nt
COc1ccc(CC(=O)O/N=C(\N)Cc2ccc([N+](=O)[O-])cc2)cc1,nt,43*,17,29,28,63*
O=C(c1ccc(Oc2ccccc2)cc1)c1nc2c(n1O)CCCC2,0,41*,-62,15,30,16
COc1ccc(/C(N)=N/OC(=O)Cc2ccccc2OC)cc1,11,49*,16,20,23,32*
CCOC(=O)c1cccnc1SCC(=O)N(CC)c1cccc(C)c1,-8,40*,13,37,34,35*
O=C(Nc1cccc([N+](=O)[O-])c1)N1CCCc2ccccc21,4,16,21,15,-12,nt
O=C(O)CCCCCNCc1ccncc1,16,4,14,2,-2,nt
O=C(N/N=C/c1ccccc1O)C(=O)Nc1ccccn1,-5,-21,16,23,28,nt
COc1ccc(Cl)cc1NC(=S)NCCc1ccc(F)cc1,-3,51*,-61,34,33,34*
CC(CCc1ccccc1)NC(=O)N1CCOCC1 (stereo not given),26,9,4,2,-2,nt
Cc1nc(C(=O)NC(C)C)nn1-c1cc(Cl)cc(Cl)c1,0,-2,12,10,-7,nt
CC(=O)N(\C=C/C=C/C=C1\Sc2ccccc2C1=O)c1ccccc1,-2,41*,26,29,33,46*
Cc1ccnc(SCCn2c(N3CC(C)CC(C)C3)nc3c2c(=O)n(C)c(=O)n3C)n1 (stereo not given),-1,44*,9,42,27,30
CCc1cc(=O)[nH]c(SCc2cccc3ccccc23)n1,28,18,8,48,5,nt
SMILES,NALP1 inh,tim10-1 inh,NALP3 yeast inh,tim23-1 inh,TIM10 inh,tim10-1 confirm
Cc1cccc(CCN(CC(=O)NCc2ccc(F)cc2)C(=O)c2csnn2)c1,10,11,8,17,18,nt
C[C@H](NC(=O)c1ccccc1)C(=O)N1CCN(c2ccccc2)CC1,6,-3,33,8,-15,nt
Cc1cc(OCc2cc(C(=O)NC(C)c3c(C)nn(C)c3C)no2)cc(C)c1Cl (stereo not given),-3,46*,17,32,8,15
Cc1nc(-c2ccc(F)cc2)c(CC(=O)NCC(=O)Nc2ccc(F)c(F)c2)s1,nt,3,5,-1,0,nt
COc1ccccc1-c1cc(C(F)(F)F)nc(S(=O)(=O)CCCC(=O)N2CCOCC2)n1,15,40*,13,33,30,18
O=S(=O)(Nc1cccc(S(=O)(=O)N2CCCC2)c1)c1cccs1,nt,8,6,5,1,nt
c1ccc(Cn2c[n+](Cc3ccccc3)cn2)cc1,5,6,18,14,-28,nt
N#Cc1cccc(-n2c(-c3ccccc3)nnc2-c2ccccc2)c1C#N,0,46*,17,42,20,35*
c1ccc(CNc2ncnc3sc4c(c23)CCCC4)nc1,-4,45*,-23,42,-7,36*
COc1cccc(N2C(=O)c3ccncc3C2=O)c1,8,15,10,-8,-18,nt
CC(=O)Nc1ccc(SCC(=O)NC(=O)c2ccc(S(=O)(=O)N(C)C)cc2)cc1,nt,-9,11,-7,-8,nt
CS/C(=N/S(=O)(=O)c1ccc(C)cc1)c1ccccc1,-24,-5,-16,15,-9,nt
Cn1ccnc1C1CCCCN1Cc1nc(-c2ccc(Cl)cc2)no1 (stereo not given),18,2,2,23,-4,nt
COc1ccc(-c2cn3cccnc3n2)cc1NC(=O)C(C)Oc1ccccc1 (stereo not given),7,46*,14,49,1,7
CCOC(=O)c1cnc2c(OC)cccc2c1N1CCN(c2ccc(OC)cc2)CC1,-16,40*,16,12,4,17
O=c1oc(CCCO)cc2ccc(/C=C/c3cccc([N+](=O)[O-])c3)cc12,nt,15,7,5,-8,nt
COC1CCCN(Cc2c(C(=O)N3CCN(C4CCCCC4)CC3)nc3ccccn23)C1 (stereo not given),10,12,-13,16,18,nt
CCOCCCNC(=S)Nc1cc(C)cc(C)c1,26,9,6,13,-1,nt
CC(N=c1ccccn1C(=O)Nc1cccc(C(F)(F)F)c1)c1ccco1 (stereo not given),13,41*,16,29,33,33*
CSc1nc(N)nc(-c2cccs2)c1C#N,-8,48*,-11,49,13,36*
CC(=C\c1ccco1)/C=C(\C#N)C(=O)NCCc1c[nH]c2ccccc12,18,43*,12,31,38,42*
CS(=O)(=O)c1ccc(S(=O)CC(=O)OCc2ccccc2)c([N+](=O)[O-])c1 (stereo not given),-2,nt,nt,nt,nt,nt
Clc1cccc(/C=N/Nc2ncnc3ccccc23)c1,-4,40*,21,35,39,18
Cc1cc(C)c(N=Cc2c(O)n(-c3nccs3)c(=O)c3ccccc23)c(C)c1,13,41*,28,42,36,32*

# Compound activity deposited in PubChem by Sanford-Burnham Center for Chemical Genomics.
